The entries come from a sample that favours hits as a whole.
CHX counter – Cycloheximide Counterscreen for Small Molecule Inhibitors of Shiga Toxin. max response, %. hit rate 12% among 300,000. cell reporter, cycloheximide protein synthesis inhibition counterscreen; in the data active = max response mostly above about 13%, no sharp cut-off; inactive = mostly below about 14%; also: read at 38.3 µM for the half of the compounds with a filed dose; 0% is about no effect
AmpC inh no detg – qHTS Inhibitors of AmpC Beta-Lactamase (assay without detergent); P00811; AmpC nitrocefin hydrolysis, absorbance 480 nm, 0.0001% Triton; Potency, µM (titrated, usually from 57.1 µM), for inactives: at the highest dose activity change, negative = inhibition, usual class: inhibitors; hit rate 0.52% among 330,000;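 also: potency is read from the fitted curve at half-maximal effect; plate controls were no compound for no effect and no enzyme for full effect; nearly all actives have a fitted effect of over 20% in size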
Target sequence (P00811 whole entry, looked up): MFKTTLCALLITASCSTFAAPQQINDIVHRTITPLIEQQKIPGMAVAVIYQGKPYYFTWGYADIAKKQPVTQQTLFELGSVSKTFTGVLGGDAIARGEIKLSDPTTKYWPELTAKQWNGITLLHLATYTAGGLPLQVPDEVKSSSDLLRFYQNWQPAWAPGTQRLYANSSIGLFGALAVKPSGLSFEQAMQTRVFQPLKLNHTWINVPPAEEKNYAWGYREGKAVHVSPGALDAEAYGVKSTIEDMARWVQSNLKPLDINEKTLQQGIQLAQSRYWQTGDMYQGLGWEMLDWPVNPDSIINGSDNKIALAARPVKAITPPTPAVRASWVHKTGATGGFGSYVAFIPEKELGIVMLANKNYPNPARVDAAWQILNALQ
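20 mM phosphate pH 7.0 + 0.01% (detergent screen) or 0.0001% Triton X-100; 5.3 nM AmpC reagent; cpd preinc 15 min RT; nitrocefin (800 uM stock) to start; A480 q20 s × 4 min; Activity was normalised to no-enzyme and no-compound control wells.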
Shiga toxin inh – A qHTS for Small Molecule Inhibitors of Shiga Toxin; Vero cells, Shiga toxin protein synthesis inhibition reporter; inhibition, % at 38.7 µM; hit rate 9.2% among 290,000; AID 2315, 2010; in the data active = inhibition mostly above about 28%, no sharp cut-off; inactive = mostly below about 43%; also: 0% is about no effect
NS1 inh – qHTS Assay for Inhibitors of Influenza NS1 Protein Function; Potency, µM (series often up to 46.1 µM), for the others: top-dose activity, positive = more growth; hit rate 0.4% among 270,000; calls by dose curve; also: potency is read from the fitted curve at half-maximal effect; actives are rising curves; nearly all actives have a fitted effect of over 50% in size
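In this qHTS, NS1 from influenza A is expressed in budding yeast, where it slows growth. Cells are switched from glucose to 2% galactose medium (pH 6.0, -URA), treated with compound, and growth recovery is read at OD600.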
AmpC detergent – qHTS Inhibitors of AmpC Beta-Lactamase (assay with detergent); P00811; AmpC hydrolysis of nitrocefin, absorbance 480 nm, 0.01% Triton; Potency, µM (top dose mostly 114 µM), without a hit: top-dose activity change, negative = inhibition, usual class: inhibitors; hit rate 0.041% among 370,000;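 also: potency is read from the fitted curve at half-maximal effect; 0% = no-compound wells and -100% = no-enzyme wells; nearly all actives have a fitted effect of over 25% in size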
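20 mM phosphate pH 7.0 + 0.01% (detergent screen) or 0.0001% Triton X-100; 5.3 nM AmpC reagent; cpd preinc 15 min RT; nitrocefin (800 uM stock) to start; A480 q20 s × 4 min; Activity was normalised to no-enzyme and no-compound control wells.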
An asterisk follows results filed as active; ? = inconclusive; . = no result shown; [ ] = another dose, or the depositor's remark. Unless noted, calls follow the shape of the dose curve; as a rule, active = well fitted curve in the direction sought with a large enough effect; inconclusive = small, poorly fitted or top-dose-only effect, or another doubt; inactive = no such curve, though single readings can be large; an effect the other way counts as inactive or inconclusive.

SMILES	CHX counter	AmpC inh no detg	Shiga toxin inh	NS1 inh	AmpC detergent
CC(=O)Oc1ccc(C(=O)Nc2ccc3c(c2)OCCO3)cc1	26*	-12%	.	-10%	?
O=C(N/N=C/c1ccsc1)c1ccccn1	28*	-18%	70*	0%	-2%
COc1ccc(N2C(=O)N3[C@H](c4ccc(Br)cc4)[C@@H]4C(=O)N(C(C)(C)C)C(=O)[C@@H]4[C@]3(Cc3ccccc3)C2=O)cc1	-1	53%	4	8%	-9%
O=C(Nc1ccc2nc(SCCOc3ccccc3)sc2c1)c1cccs1	.	.	.	.	24%
Nc1nc2ccccc2n1/N=C/c1ccc([N+](=O)[O-])s1	6	-21%	14	-20%	?
O=C(c1cccnc1)n1nc(-c2ccco2)nc1NCc1cccs1	37*	-4%[2.29 µM]	124*	8%	?
O=C1CCCN1c1nccs1	-3	-13%	0	.	5%
COc1ccc2cc3cc(C(=O)N(C)C4CCCCC4)oc3nc2c1	30*	61%	77*	1%	3%
CCN=c1scc(-c2ccco2)n1/N=C/c1ccc(O)cc1	39*	-32%	69*	-61%	-15%
CCc1cc(CNC(=O)CCc2nnc(Cc3cccc(C)c3)o2)on1	8	12%	71*	1%	-6%
Cc1cc(NC(=O)COC(=O)c2n[nH]c3ccccc23)no1	20*	-21%	31	-10%	-12%
O=C(CSc1nc(-c2ccccc2)c(-c2ccccc2)[nH]1)Nc1ccc2c(c1)OCO2	15*	-44%	24	16%	?
COC(=O)c1c(NC(=O)CN2CCN(Cc3ccc4c(c3)OCO4)CC2)sc(C)c1C	-4	164%	-17	-54%	-20%
CCN1CCN(S(=O)(=O)c2ccc(C)c([N+](=O)[O-])c2)CC1	-2	-23%	11	0%	-12%
CNS(=O)(=O)/C=C/c1ccccc1	7	-12%	12	5%	-8%
C/C(=N\OC(=O)c1ccc(Br)cc1)c1ccccn1	4	-22%	13	-24%	4%
C=CCc1ccc(OCc2ccc(C(=O)Nc3ccc(NC(C)=O)cc3)o2)c(OC)c1	47*	101%	136*	8%	1%
Cc1nc(-c2ccccc2)sc1C1(C)CC(c2ccc(C#N)cc2)=NO1 (stereo unspecified)	-2	-6%	-4	-5%	7%
Cc1ccc(-c2cc(N)n(-c3ccc(C)cc3)n2)cc1	31*	-43%	57*	23%	16%
COC(=O)Cn1nnc2c(cnn2-c2ccccc2)c1=O	25*	-10%	53	0%	5%
Cc1[nH]n(-c2ccccc2)c(=O)c1/C=N/N1C(=O)c2cccc3cccc(c23)C1=O	-1	-33%	14	-13%	7%
CSc1nn(CC(=O)Nc2ccc(C)cc2C)c(N)c1S(=O)(=O)c1ccc(Cl)cc1	.	.	.	.	10%
CN1CCN(S(=O)(=O)c2ccc(NC(=S)NC(=O)c3ccc(Cl)cc3)cc2)CC1	23*	90%	52	11%	2%
CCN1C(C(=O)c2ccccc2)=C(OC(=O)COc2ccc(C)cc2)c2ccccc2S1(=O)=O	.	.	.	.	-6%
C[N+](C)(C)CCC(=O)c1cccc2ccccc12	.	.	.	-31%	.
SMILES	CHX counter	AmpC inh no detg	Shiga toxin inh	NS1 inh	AmpC detergent
O=C(/C=C/c1ccc(-c2ccccc2)o1)c1ccccc1	74*	-33%	72*	-4%	-15%
CCC(=O)NC(=S)Nc1ccc(-c2nc3ccc(C)cc3s2)cc1	40*	-1%	91*	5%	1%
CCN1CCN(C(=O)C(C)Oc2ccc(S(=O)(=O)N3CCCC3)cc2C(N)=O)CC1 (stereo unspecified)	.	-54%	.	.	-1%
CC(CNC(=O)CN1C(=O)COc2ccc(S(=O)(=O)N3CCCCCC3)cc21)c1ccccc1 (stereo unspecified)	.	.	.	.	1%
COc1ccc(Nc2nnc(-c3ccncc3)s2)cc1Cl	49*	127%	71*	0%	-7%
CCOCCCNC(=O)c1c[nH]c2ccc(S(=O)(=O)N(C)c3ccc(Cl)cc3F)cc2c1=O	.	.	.	.	1%
C=C[C@H]1CN2CC[C@@H]1C[C@H]2[C@@H](O)c1ccnc2ccc(OC)cc12	10	.	15	.	.
COc1cccc(N/C(N)=N/c2nc(CSc3ccccn3)cc(=O)[nH]2)c1	4	-29%	-29	.	1%
CC1Cc2cc(S(=O)(=O)N(C)c3ccc(Br)cc3)ccc2N1C(=O)C1CC1 (stereo unspecified)	.	.	.	.	15%
O=C1NC(=O)/C(=C\c2ccccc2OCc2ccccc2)S1	6	-57%	-15	.	-1%
CN(c1ccc(C(=O)N2CCOCC2)cc1[N+](=O)[O-])C1CCCCC1	48*	50%	95*	?	-11%
COC(=O)c1ccc(OCC(=O)c2ccc(C)c(C)c2)cc1	24*	-10%	82*	-8%	6%
CCC(=O)NC(C)C(c1cccs1)N1CCN(Cc2ccccc2)CC1 (stereo unspecified)	-2	45µM*	3	11%	?
Cn1c(=O)[nH]c(=O)c2c1nc(NCCCO)n2Cc1ccc(F)cc1	16	-21%	79*	1%	?
CNc1nc(C)nc(N/N=C/c2ccccc2)n1	28*	-10%	53	5%	4%
N#CC1(NC(=O)COC(=O)Cn2[nH]c(=O)c3ccccc3c2=O)CCCCC1	.	-10%	.	.	-20%
Cc1ccc([N+](=O)[O-])cc1Nc1nc(N2CCCC2)nc(N2CCCC2)n1	0	-10%	.	-3%	-15%
COc1ccccc1/C=N/N1C(=O)c2cccc3cccc(c23)C1=O	-4	-16%	-16	.	-12%
CCOC(=O)Cn1cc(/C=C(\C#N)C(=O)N2CCOCC2)c2ccccc21	10*	-2%	74*	-3%	4%
COc1cccc(NC(=O)N2CCc3ccccc3C2)c1	70*	-25%	91*	-30%	9%
CCc1cccc(C)c1NC(=O)Nc1ccc2c(c1)OCO2	7	-15%	23	.	-6%
OCCn1c(-c2ccc(F)cc2)csc1=Nc1ccccc1	22*	-20%	71*	-65%	-16%
O=C(O)CSc1ncnc2nc[nH]c12	-7	-8%	-17	1%	2%
Cc1ccc(C(=O)c2oc3ccccc3c2NC(=O)c2cc(-c3ccc(Cl)cc3)on2)cc1	.	.	.	.	21%
Cc1[nH]c2ccccc2c1C(=O)/C=C/c1ccccc1	37*	-23%	56*	-99%	-2%
CCOC(=O)C1(CCc2ccccc2)CCN(C(=O)CN2CCOC2=O)CC1	21*	63%	46	-2%	4%
CCCCNC(=S)NNC(=O)c1csc(C)c1	8	-18%	12	7%	2%
Cc1csc2ncc(C(=O)Nc3ccon3)c(=O)n12	1	-10%	9	-21%	-14%
COC(=O)c1ccc(C2=NOC(C)(c3sc(-c4ccc(Cl)cc4)nc3C)C2)cc1 (stereo unspecified)	9	18%	33	-1%	3%

Source: PubChem
